VP16 counter: VP16 counterscreen qHTS for inhibitors of ROR gamma transcriptional activity. Drosophila S2 Gal4-VP16 UAS-luciferase, luminescence, 20 h. Potency, µM (series often up to 53.6 µM), usual class: inhibitors. 310,000 tested, 3.5% active;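 note: Gal4-VP16 expression switched on by copper sulfate through the metallothionein promoter; nearly all actives have a fitted effect of over 50% in size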
MCF10A rereplic: A quantitative high throughput screen for small molecules that induce DNA re-replication in MCF 10a normal breast cells | MCF 10A DNA re-replication, Hoechst nuclear intensity, 48 h | Potency, µM (titrated, usually from 46.1 µM), most hits filed as activators | 350,000 tested, 2.9% active | AID 624296, 2012; note: nearly all actives have a fitted effect of over 50% in size
SW480 rerep: A quantitative high throughput screen for small molecules that induce DNA re-replication in SW480 colon adenocarcinoma cells; SW480 DNA re-replication, Hoechst DNA content imaging, 48 h; Potency, µM (top dose mostly 46.1 µM), usual class: activators; 340,000 tested, 1.8% active; note: nearly all actives have a fitted effect of over 55% in size
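DNA re-replication was detected as more nuclei of elevated Hoechst intensity after 48 hr exposure to compound (23 nL pinned per well of 250 cells).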
RORg inh: qHTS for inhibitors of ROR gamma transcriptional activity; Nuclear receptor ROR-gamma (Mus musculus), P51450; 310,000 tested, 5.4% active; Drosophila S2 Gal4-RORgamma UAS-luciferase reporter, 20 h; Potency, µM (series often up to 53.6 µM), hits mostly inhibitors; note: nearly all actives have a fitted effect of over 60% in size
Target sequence (P51450 whole entry, looked up, the tested form may be a part): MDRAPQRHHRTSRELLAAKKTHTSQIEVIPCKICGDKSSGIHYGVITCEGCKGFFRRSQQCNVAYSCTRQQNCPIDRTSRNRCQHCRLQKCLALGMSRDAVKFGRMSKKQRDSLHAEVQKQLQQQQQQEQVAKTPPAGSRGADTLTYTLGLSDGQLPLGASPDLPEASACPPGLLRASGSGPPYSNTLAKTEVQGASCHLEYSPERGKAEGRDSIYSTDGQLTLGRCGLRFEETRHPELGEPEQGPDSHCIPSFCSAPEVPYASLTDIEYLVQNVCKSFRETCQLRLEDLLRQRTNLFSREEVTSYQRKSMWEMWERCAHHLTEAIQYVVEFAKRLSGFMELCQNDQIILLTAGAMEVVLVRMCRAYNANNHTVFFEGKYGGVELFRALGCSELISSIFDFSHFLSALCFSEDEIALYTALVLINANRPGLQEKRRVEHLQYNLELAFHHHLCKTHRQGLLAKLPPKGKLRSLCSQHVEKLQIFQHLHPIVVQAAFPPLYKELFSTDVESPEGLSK
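Schneider cells (Drosophila), stable Gal4 DBD–ROR gamma + UAS-luc; 1 hr cmpd preincubation; Cu2+ induction 700 uM final; 20 hr ambient; luminescence.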
BCR signal inh: qHTS Assay to Find Inhibitors of Chronic Active B-Cell Receptor Signaling; ABC-DLBCL IkBa-CBG/CBR reporter, luminescence ratio, 4 h; Potency, µM (titrated, usually from 46.1 µM), actives largely listed as inhibitors; 340,000 tested, 0.05% active; AID 493014, 2011; active = well fitted inhibition curve with a large enough effect in the signal ratio, with a control signal flat, not every such curve was filed as active; inconclusive = small, poorly fitted or top-dose-only effect, or effect the other way, or a change in a side signal; the % refers to the signal ratio
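Cell line TMD8 (human ABC DLBCL), stably expressing tet-inducible CBG68-IkBa fusion and CBR; IMDM/0.5% FBS; cpd up to 46 uM; dox induction, 4 h, 37C/5% CO2; dual luminescence; green/red ratio; MG132 control.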
Giardia killer: Small Molecules that selectively kill Giardia lamblia: qHTS; 340,000 tested, 0.15% active; activity change, % at 7.66 µM, hits read low; Giardia lamblia trophozoite viability; in the data active = activity change below about -80%; inconclusive = between about -30% and that limit;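 note: parasites exposed to compound for two days anaerobically before the ATP read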
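Giardia lamblia trophozoites (100 cells/well) were incubated with compounds for 48 h at 37 deg C under anaerobic conditions. Viability was read as ATP content by one-step luminescence after 15-30 min at room temperature.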
Numbers stand for hits; – = inactive; ? = inconclusive; · = no result shown; [ ] = remark or other dose. Rows were chosen to be rich in hits. Some 8.3% of all compounds tested hit in one or more screens of this group. Unless noted, calls come from the whole dose curve; as a rule, active = well fitted curve in the direction sought with a large enough effect; inconclusive = small, poorly fitted or top-dose-only effect, or another doubt; inactive = no such curve, though single readings can be large; an effect the other way counts as inactive or inconclusive.

SMILES | VP16 counter | MCF10A rereplic | SW480 rerep | RORg inh | BCR signal inh | Giardia killer
COc1ccc(C2CC(c3ccc(Cl)cc3)=NN2C(C)=O)cc1 (configuration not stated) | – | – | – | – | – | –
COc1ccc(-c2nc3c4ccccc4ccn3c2CN2CCOCC2)cc1OC | – | ? | – | ? | ? | –
Cc1cc(C)cc(-n2c(C)nc3cc(C(=O)NCc4ccccc4Cl)ccc32)c1 | · | · | · | · | – | ·
CCn1c2ccccc2c2cc(/C=N/NC(=O)c3ccccc3C)ccc21 | ? | 4.61µM | 13µM | ? | ? | –
CCOC(=O)c1c(C)[nH]c(C(=O)OCC(=O)N2CCc3ccccc32)c1C | – | – | – | – | – | –
COc1ccc(CNCC(=O)Nc2ccccc2-n2cccc2)cc1 | – | ? | 21µM | – | – | –
Cc1cc(C(=O)COc2cccnc2[N+](=O)[O-])c(C)n1-c1ccccc1 | ? | – | – | ? | – | -88.5
O=[N+]([O-])c1ccc(CN2CCN(c3ccc(F)cc3)CC2)o1 | – | – | – | – | – | ?
COc1ccc(CN(C(=O)c2snc(C(N)=O)c2N)C(C(=O)NC2CCCC2)c2cc(OC)ccc2OC)cc1 (configuration not stated) | – | – | – | – | – | –
COc1cccc(-c2cc(-c3cccnc3)nc(N)c2C#N)c1 | – | ? | ? | – | ? | –
CCCCOc1ccc(C2(C)NC(=O)N(C)C2=O)cc1 (configuration not stated) | – | – | – | – | – | –
COc1ccc(/C=C/c2c(-c3cccc(C)c3)oc3ccc(N4CCOCC4)cc23)cc1 | · | 9.2µM | – | · | · | –
CC(CS(=O)(=O)c1ccc2c(c1)NC(=O)CS2)C(=O)N1CCN(c2cccc(Cl)c2)CC1 (configuration not stated) | – | – | – | – | – | –
O=C(OCC(=O)N1CCc2ccccc21)c1c2c(nc3ccccc13)CCCCC2 | – | 10.3µM | – | – | – | –
Cc1cccc(C)c1OCC(=O)Nc1ccccc1N1CCCCC1 | 18µM | ? | – | – | ? | –
c1ccc(-c2nc(-c3nccc4ccccc34)oc2-c2ccccc2)cc1 | – | ? | 7.31µM | ? | ? | –
CC(C)[C@H]1C(=O)Nc2ccccc2N1C(=O)N[C@@H](Cc1ccccc1)C(=O)N[C@@H](Cc1ccccc1)C(=O)O | – | ? | ? | – | – | –
Cc1ccc(NC(=O)CSC(C)c2nc3ccccc3c(=O)[nH]2)cc1 (configuration not stated) | – | – | – | – | – | –
CC(C)NC(=S)NC(c1ccccc1)(c1ccccc1)c1ccccc1 | 3.16µM | – | – | ? | – | –
Cc1noc(C)c1C(=O)Nc1nc(C23CC4CC(CC(C4)C2)C3)cs1 | 22µM | ? | – | ? | ? | –
COc1cccc(OC)c1OCc1cc(C2C3CCCC=C3C(C#N)=C(N)C2(C#N)C#N)c(C)cc1C (configuration not stated) | – | 13µM | 18µM | – | ? | –
Cc1csc(=O)n1CC(=O)OCC(=O)c1c(N)n(CC(C)C)c(=O)n(C)c1=O | · | ? | 6.51µM | · | – | –
Cc1ccccc1N1CCN(C2CCCN(C(=O)c3cnsn3)C2)CC1 (configuration not stated) | – | – | – | – | – | –
Cc1cc(Nc2ccccc2)nc2cc(O)ccc12 | – | 20.6µM | ? | ? | ? | –
NC(=O)CNc1ncc(C(F)(F)F)cc1Cl | – | – | – | – | – | –
SMILES | VP16 counter | MCF10A rereplic | SW480 rerep | RORg inh | BCR signal inh | Giardia killer
C/C(=N\NC(=O)CSCc1ccccc1Cl)c1cc(O)ccc1O | 11µM | ? | ? | 5µM | ? | –
Cc1nn(-c2ccccn2)c2nc(-c3cccs3)cc(C(=O)NCc3ccco3)c12 | ? | ? | –[9.22 µM] | 14µM | – | –
S=C1NCN(Cc2cccnc2)CN1Cc1ccccc1 | – | – | – | ? | – | –
O=C1C(=NO)CCc2ccccc21 | · | – | 21µM | · | · | –
CN1CCCN(S(=O)(=O)c2ccccc2)c2nc3ccccc3nc21 | · | ? | – | · | ? | –
O=C1C2C3c4ccccc4C(c4ccccc43)[C@@H]2C(=O)N1c1ccccn1 (some centres not stated) | – | – | – | – | – | –
CCN(CC)CC(=O)Nc1ccc(/C(C)=N/NC2=NCCN2)cc1 | – | 23µM | 18µM | – | ? | –
CCOC(=O)C1CCN(c2ncnc3c2c(-c2ccccc2)cn3-c2ccc(Cl)cc2)CC1 | · | · | · | · | – | ·
